Experimental data from the supplement of paper PMC6555819.

Columns and labels:
Assay in all cases: PBM binding z-score (relative to random genomic background probes); higher = stronger binding; sequences stand for … in GC…GCGATTGACAGCGTAGAATGAAGG
[1] = system: PPARg:RXRa DBDmut IVT, anti-RXR (DBD mutation: RXRa K156A/R161A, NR concentration 270 nM, RXRa partner concentration 90 nM)
How it was run: (§1)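 Probes were double-stranded and carried 34-nt variable regions with direct-repeat seeds, single-nucleotide variants, half-site ablations and random human genomic background sequences, printed on custom Agilent 4×180K protein-binding microarrays. Arrays were incubated 1 h with ligand-free nuclear receptor dimers in PBS pH 7.4, 2% milk, 0.02% Triton X-100, 1 mM DTT, 0.2 mg/mL BSA and 0.4 mg/ml salmon testes DNA. Antibodies against each partner (one per run) detected binding, and scanned fluorescence was regression-normalized. Binding z-scores use the random background probes as reference.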

[2] = system: PPARg:RXRa IVT, anti-PPARg (NR concentration 270 nM, RXRa partner concentration 90 nM)
How it was run: as §1

[3] = system: PPARg DBDmut:RXRa IVT, anti-PPARg (DBD mutation: PPARg1 K132A/R137A, NR concentration 270 nM, RXRa partner concentration 90 nM)
How it was run: as §1

[4] = system: PPARg DBDmut IVT, anti-PPARg (DBD mutation: PPARg1 K132A/R137A, NR concentration 270 nM)
How it was run: as §1

[5] = system: PPARg homodimer (NR concentration 180 nM)
How it was run: as §1

[6] = system: PXR:RXRa (NR concentration 270 nM, RXRa partner concentration 90 nM)
How it was run: as §1

[7] = system: PXR homodimer (NR concentration 270 nM)
How it was run: as §1

[8] = system: RARa:RXR (NR concentration 270 nM, RXRa partner concentration 90 nM)
How it was run: as §1

[9] = system: RARa homodimer (NR concentration 270 nM)
How it was run: as §1

[10] = system: RARb:RXRa (NR concentration 270 nM, RXRa partner concentration 90 nM)
How it was run: as §1

[11] = system: RARb homodimer (NR concentration 270 nM)
How it was run: as §1

[12] = system: RARg:RXRa (NR concentration 270 nM, RXRa partner concentration 90 nM)
How it was run: as §1

[13] = system: RARg homodimer (NR concentration 270 nM)
How it was run: as §1

[14] = system: RXRa DBDmut IVT, anti-RXR (DBD mutation: RXRa K156A/R161A, NR concentration 90 nM)
How it was run: as §1

[15] = system: RXRa homodimer (NR concentration 180 nM)
How it was run: as §1

[16] = system: THRa:RXRa (NR concentration 90 nM, RXRa partner concentration 90 nM)
How it was run: as §1

[17] = system: THRa homodimer (NR concentration 90 nM)
How it was run: as §1

[18] = system: VDR homodimer (NR concentration 270 nM)
How it was run: as §1

Sequence	PBM binding z-score [1]	PBM binding z-score [2]	PBM binding z-score [3]	PBM binding z-score [4]	PBM binding z-score [5]	PBM binding z-score [6]	PBM binding z-score [7]	PBM binding z-score [8]	PBM binding z-score [9]	PBM binding z-score [10]	PBM binding z-score [11]	PBM binding z-score [12]	PBM binding z-score [13]	PBM binding z-score [14]	PBM binding z-score [15]	PBM binding z-score [16]	PBM binding z-score [17]	PBM binding z-score [18]
TCATATAGGTAAACAGGTGAAAGGCCGTAAGTTA	4.71	4.59	1.06	1.36	1.42	0.956	0.656	1.37	1.25	0.989	1.29	0.793	0.375	1.61	1.2	0.682	0.262	0.499
CAACCTAGGTCAAAGGTCAAAGTCGAGCCAACCA	5.72	7.45	2.7	1.79	4.67	7.39	1.35	8.88	2.65	5.83	5.33	9.2	7.77	3.16	10.1	5.01	1.81	3.91
ACAGACAGGTGATGAAGCTAACTCAGGCTATCAT	-0.036	-0.28	0.338	0.232	0.0494	-0.231	0.283	0.275	-0.315	-0.112	-0.226	0.175	0.281	-0.327	0.256	0.425	-0.032	-0.132
GATACAGGGTCAGCTAGAGTCCAGAGTATGGAAA	1.24	2.05	0.791	0.0344	1.83	4.14	-0.0221	4.01	0.0956	3.84	3.02	5.59	4.41	1.39	4.32	2.88	0.377	1.58
CGACCAAGGTCAGCAGGTCAGTGAAAGCGACGTG	2.72	3.64	-0.557	-0.609	2.7	3.18	-0.228	4.62	0.262	5.02	4.67	6.06	6.15	2.12	4.83	3.54	1.63	1.16
CTCGAATGGTCGGTTGAGGTGAGTATACGGATAA	-0.784	0.126	0.733	0.405	-0.164	-0.105	-0.022	0.211	-0.0787	0.283	0.181	-0.0812	0.168	-0.376	-0.171	2.85	1.49	0.136
TCTAGTTGGTCAAGGAGGTCACACACGACGGGTA	2.22	3.77	0.973	1.49	2.56	4.22	1.23	4.22	1.46	3.47	4.26	4.38	4.29	0.835	4.27	3.57	2.15	2.71
AGAACGAGGGCATGCTGAGTTGATAGCAGAGTAG	2.87	1.99	0.0501	-0.0747	-0.0685	1.14	0.117	0.374	-0.883	1.89	0.498	1.33	1.34	2.24	0.92	1.2	-0.497	1.74
TCTAGTTGGTCAAAGGTCATACACTCGAAATGCG	3.45	5.82	1.78	2.27	4.5	6.04	3.03	7.27	3.78	4.73	5.06	6.94	5.49	2.31	8.07	4.15	1.94	3.4
AGCGAAAGGTCGTGAGGTGAGTATACAGAAAGGC	0.425	2.63	0.478	1.08	1.38	2.81	0.0715	3.96	0.217	4.29	3.19	4.63	3.87	0.985	5.33	3.46	1.27	0.74
ATCTCTAGGTAAGACTCAGTTCAGTGTAGAACGC	2.3	1.23	0.993	0.824	1.01	1.15	1.68	0.389	1.23	0.291	0.758	0.266	0.408	0.967	0.133	0.88	0.909	1.39
CCTTACGAGTCAAGGTTATAGCACGGGTGGTACG	-0.121	0.156	-0.0742	-0.146	1.14	0.823	0.506	0.888	0.784	1.07	1.07	0.83	0.637	0.174	1.07	1.58	0.715	0.529
TCGAGTAGGTTACCAATGGGGTATTCAGCTTTCT	3.18	2.46	-0.47	-0.0236	-0.0597	0.05	-0.757	0.339	-0.642	0.76	0.128	0.0634	0.354	0.563	0.443	0.253	-0.473	-0.39
AATACAGGGTCACTAGGCCAGATTAGGTACGAAT	3.7	5.68	1.98	3.15	2.45	3.32	0.427	4.17	0.909	4.09	3.44	5.37	4.96	3.03	5.9	3.57	1.46	2.83
CCGACTGGGGCAGAAAGCTTACCATACCATCCGG	1.49	0.739	-1.01	-2.56	-0.236	-0.856	-0.585	-1.22	-0.188	-0.092	-0.46	-0.395	-0.221	-0.744	-0.422	-0.808	-0.889	-0.719
